Among the data in PubChem BioAssay (NCI) are growth values, retold here.

Each structure is given as a SMILES string. The panel holds about 83,000 compounds, 20% with a hit somewhere; the sample as a whole holds those more often.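 The test compound was applied at a single concentration to cells in 96-well plates for 48 hours, and percent growth was recorded.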 A number with no mark means an inactive call. The source made the active and inactive calls. Rule for the calls: active = growth percent below 10; inactive = the rest.

Test systems include NCI-H23 lung; NCI-H226 lung; NCI-H322M lung; HOP-62 NSCLC; NCI-H460 lung; HOP-92 NSCLC; NCI-H522 lung; A549/ATCC NSCLC; 786-0 renal; COLO 205 colon; DU-145 prostate; K-562 leukemia; MALME-3M melanoma; MDA-MB-231 breast; RXF 393 renal; SF-268 CNS; SF-295 CNS; SF-539 CNS; UACC-257 melanoma; M14 melanoma.
Common to all, as to assay: NCI-60 one-dose screen, 48 h (100 = growth as untreated, 0 = no growth, -100 = all killed)
Details in all cases: 10 µM unless noted

As to `COC(C(=O)[C@@H](O)[C@@H](C)O)[C@@H]1Cc2cc3cc(O[C@H]4C[C@@H](O[C@H]5C[C@@H](O)[C@H](O)C(C)O5)[C@H](O)C(C)O4)c(C)c(O)c3c(O)c2C(=O)[C@H]1O[C@H]1C[C@@H](O[C@H]2C[C@@H](O[C@H]3C[C@@H](O)[C@@H](O)C(C)O3)[C@@H](O)C(C)O2)[C@H](O)C(C)O1` (stereo not given in full), the growth was -0.735% (active) with NCI-H23 lung; -22.2% (active) with NCI-H226 lung; 14% in the test on NCI-H322M lung; -4.46% (active) in the test with HOP-62 NSCLC; 7.75% (active) in the test on NCI-H460 lung; 13.3% in the test on HOP-92 NSCLC. Also, the growth in the test with NCI-H522 lung was -23.7% (active); in the test on A549/ATCC NSCLC, 2.42% (active); with 786-0 renal, -1.51% (active); in the test with COLO 205 colon it was -43.3% (active); in the test with DU-145 prostate it was 17.5%; in the test with K-562 leukemia, 9.59% (active). Also, the growth in the test on MALME-3M melanoma is -38.7% (active); in the test with MDA-MB-231 breast it was 3.75% (active); in the test on RXF 393 renal it was -60.5% (active); in the test on SF-268 CNS, 24.4%; in the test on SF-295 CNS it was 12.9%; in the test with SF-539 CNS it was 1.03% (active). Also, the values for the growth in the test on UACC-257 melanoma and in the test on M14 melanoma were -38.6% (active) and 8.68% (active), respectively.

On to `C[C@@]12CC=C3c4nc(Nc5cccc(O)c5)sc4CC[C@]3(C)[C@H]1CC[C@]1(C)C(=O)CC[C@@H]21`, for which the growth with NCI-H23 lung was 63.7%; in the test with NCI-H226 lung, 94.5%; with NCI-H322M lung, 72.8%; in the test with HOP-62 NSCLC, 27.5%; with NCI-H460 lung, 43.9%; in the test with HOP-92 NSCLC, 64.3%. The growth was -56.4% (active) with NCI-H522 lung; 55.4% in the test on A549/ATCC NSCLC; -0.522% (active) in the test on 786-0 renal; 34.4% with COLO 205 colon; 12.7% in the test with DU-145 prostate; 4.81% (active) in the test on K-562 leukemia. Also, the growth was 35.3% in the test on MALME-3M melanoma; 39.5% with MDA-MB-231 breast; -6.67% (active) in the test with RXF 393 renal; 43.1% in the test with SF-268 CNS; -47.7% (active) with SF-295 CNS; -41.8% (active) in the test with SF-539 CNS. The values for the growth in the test with UACC-257 melanoma and in the test on M14 melanoma were 79.6% and 54.8%, respectively.

On to `CC(=O)O[C@H](C[C@H](C(C)C)N(C)C(=O)[C@@H](NC(=O)[C@H]1CCCCN1C)C(C)C)c1nc(C(=O)N[C@@H](Cc2ccccc2)C[C@H](C)C(=O)O)c(CCOCc2ccccc2)s1`, for which the growth is 24.3% with NCI-H23 lung; -56.8% (active) with NCI-H226 lung; 33.5% in the test with NCI-H322M lung; 29.6% in the test on HOP-62 NSCLC; 5.98% (active) in the test with NCI-H460 lung; 5.5% (active) with HOP-92 NSCLC. In addition, the growth in the test with NCI-H522 lung was -47.4% (active); in the test with A549/ATCC NSCLC, 13%; in the test with 786-0 renal, 7.14% (active); with COLO 205 colon it was -42% (active); in the test with DU-145 prostate it was -9.34% (active); in the test with K-562 leukemia, 7.14% (active). Further, the growth was 23.3% with MALME-3M melanoma; 9.48% (active) in the test on MDA-MB-231 breast; 18.3% with RXF 393 renal; 11.6% with SF-268 CNS; -19.8% (active) in the test on SF-295 CNS; -31.5% (active) with SF-539 CNS. Further, the growth was 54.5% in the test on UACC-257 melanoma and -29.4% (active) with M14 melanoma.

In the case of `Cc1cc(C)cc(Nc2nc3c(s2)CC[C@@]2(C)C3=CC[C@@H]3[C@@H]2CC[C@]2(C)C(=O)CC[C@@H]32)c1`, the growth in the test on NCI-H23 lung was 76.9%; in the test on NCI-H226 lung it was 49.9%; in the test on NCI-H322M lung, 79.9%; in the test with HOP-62 NSCLC, 90%; in the test on NCI-H460 lung, 49.5%; in the test with HOP-92 NSCLC it was 70.7%. In addition, the growth in the test with NCI-H522 lung is 66.1%; with A549/ATCC NSCLC, 72.9%; in the test on 786-0 renal, 31%; in the test with COLO 205 colon, 92.5%; with DU-145 prostate, 41.2%; in the test with K-562 leukemia it was 17.1%. Further, the growth was 79.6% in the test on MALME-3M melanoma; 77.5% in the test on MDA-MB-231 breast; -7.45% (active) in the test on RXF 393 renal; 67.4% in the test with SF-268 CNS; 42.9% with SF-295 CNS; 23% in the test on SF-539 CNS. Besides, the growth in the test on UACC-257 melanoma is 87.9%; in the test with M14 melanoma, 83.4%.

`COC(=O)[C@@H](C)C[C@H](Cc1ccccc1)NC(=O)c1nc([C@@H](C[C@H](C(C)C)N(C)C(=O)[C@@H](NC(=O)[C@H]2CCCN2C)C(C)C)OC(C)=O)sc1C`: the growth with NCI-H23 lung is 31.8%; with NCI-H226 lung it was 43.4%; in the test with NCI-H322M lung it was 35.2%; in the test with HOP-62 NSCLC, 21.1%; in the test with NCI-H460 lung, 7.21% (active); in the test on HOP-92 NSCLC, 8.77% (active). Besides, the growth in the test with NCI-H522 lung is -23.7% (active); in the test with A549/ATCC NSCLC it was 16.1%; with 786-0 renal it was 14.3%; with COLO 205 colon, -74.2% (active); with DU-145 prostate it was 17.7%; in the test with K-562 leukemia it was 9.29% (active). Also, the growth with MALME-3M melanoma was 54.4%; in the test on MDA-MB-231 breast, 14.1%; in the test on RXF 393 renal it was 39%; in the test on SF-268 CNS, 30.6%; with SF-295 CNS, 10.6%; in the test on SF-539 CNS it was -8.41% (active). Besides, the figures for the growth in the test with UACC-257 melanoma and with M14 melanoma were 51.1% and 1.43% (active), respectively.

Consider `COC(=O)[C@@H](C)C[C@H](Cc1ccccc1)NC(=O)c1csc([C@@H](C[C@H](C(C)C)N(C)C(=O)C2(NC(=O)[C@H]3CCCCN3C)CC2)OC(C)=O)n1`, for which the growth in the test with NCI-H23 lung was 15.7%; with NCI-H226 lung, 50.8%; in the test on NCI-H322M lung, 44.8%; in the test with HOP-62 NSCLC, 9.05% (active); in the test with NCI-H460 lung it was 3.12% (active); with HOP-92 NSCLC, -3.99% (active). Also, the growth with NCI-H522 lung was 1.55% (active); in the test on A549/ATCC NSCLC, 11.7%; in the test with 786-0 renal, 17.6%; in the test with COLO 205 colon, -55% (active); in the test with DU-145 prostate, 7.25% (active); in the test with K-562 leukemia, 3.8% (active). Besides, the growth in the test with MALME-3M melanoma is 73.3%; in the test on MDA-MB-231 breast, 13.4%; in the test on RXF 393 renal, 77.5%; in the test with SF-268 CNS, 17.5%; in the test on SF-295 CNS, 4.29% (active); with SF-539 CNS, -10.4% (active). In addition, the growth in the test with UACC-257 melanoma was 56%; with M14 melanoma, 0.0884% (active).

For `CCOP1(=O)CC(C)=C(Cl)C(P(=O)(OCC)OCC)C1` (stereo not given), the growth is 91.5% in the test with NCI-H23 lung; 103% with NCI-H226 lung; 124% in the test on NCI-H322M lung; 93.9% in the test on HOP-62 NSCLC; 112% in the test on NCI-H460 lung; 89.1% with HOP-92 NSCLC. Besides, the growth in the test with NCI-H522 lung is 71.3%; in the test on A549/ATCC NSCLC, 90.4%; in the test on 786-0 renal, 115%; in the test with COLO 205 colon, 94.1%; in the test with DU-145 prostate, 109%; in the test on K-562 leukemia, 110%. Moreover, the growth is 118% with MALME-3M melanoma; 87.6% with MDA-MB-231 breast; 74.5% in the test with RXF 393 renal; 107% in the test on SF-268 CNS; 103% in the test with SF-295 CNS; 113% with SF-539 CNS. Further, the growth with UACC-257 melanoma is 76.9%; in the test with M14 melanoma it was 74.3%.
